Assay results taken from PubChem BioAssay AID488847 (NMMLSC, 2010).
Hit rate of the full screen: of about 330,000 compounds, about 1,900 (0.58%) were called active. The sample as a whole holds a higher share of actives than the screen did. A number with no mark means an inactive call.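 Rule for the calls: active = inhibition of aptamer binding above 40%, roughly 3 SD of noise, on plates passing a quality check; inactive = the rest.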

target: Beta-adrenergic receptor kinase 1 (Homo sapiens) (UniProt P25098); assay: compounds blocking aptamer binding on GRK2 – biochemical, human GRK2, bead flow cytometry, HTS, primary screen (AID 488847); conditions: FAM-aptamer displacement from GRK2, at 10 µM, stronger effect = higher value;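 note: median bead fluorescence of bound FAM aptamer so fluorescent compounds give negative values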
Sequence (P25098 whole entry, looked up): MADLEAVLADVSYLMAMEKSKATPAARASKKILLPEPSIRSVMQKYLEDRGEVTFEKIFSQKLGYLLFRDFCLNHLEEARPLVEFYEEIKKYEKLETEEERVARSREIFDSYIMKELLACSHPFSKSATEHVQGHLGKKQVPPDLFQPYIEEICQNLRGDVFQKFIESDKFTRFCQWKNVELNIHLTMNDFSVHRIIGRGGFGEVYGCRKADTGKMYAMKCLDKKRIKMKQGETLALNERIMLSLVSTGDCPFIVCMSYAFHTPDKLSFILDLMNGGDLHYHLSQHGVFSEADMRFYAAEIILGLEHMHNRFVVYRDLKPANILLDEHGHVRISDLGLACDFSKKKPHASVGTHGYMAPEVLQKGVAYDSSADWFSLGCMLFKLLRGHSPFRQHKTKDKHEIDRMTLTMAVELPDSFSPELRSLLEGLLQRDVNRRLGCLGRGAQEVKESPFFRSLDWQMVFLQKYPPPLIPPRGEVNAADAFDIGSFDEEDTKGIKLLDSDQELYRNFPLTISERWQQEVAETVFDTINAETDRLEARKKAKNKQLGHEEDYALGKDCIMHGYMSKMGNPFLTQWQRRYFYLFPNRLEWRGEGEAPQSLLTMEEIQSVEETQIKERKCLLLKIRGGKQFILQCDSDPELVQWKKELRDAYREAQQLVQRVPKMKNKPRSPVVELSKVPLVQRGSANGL

Structure (SMILES)	inhibition of aptamer binding
O=C(c1noc2c1CCCC2)N1CCc2ccccc2C1	0%
COc1cccc(C2SCC(=O)N2c2cccc(C)c2)c1OC (stereo not drawn)	2%
O=C1CCCCC1Sc1ccc(Cl)cc1[N+](=O)[O-] (stereo not drawn)	1%
Cn1c(=O)[nH]c(=O)c2c1nc(N1CCN(CCO)CC1)n2CCSc1nc2ccccc2s1	0%
Cc1ccc(C)c(NC(=O)C2CC(=O)N(C(C)C)C2)c1 (stereo not drawn)	2%
C=CC[C@@H](CC(=O)N[C@@H](CO)Cc1ccccc1)C(=O)NCCOC(=O)[C@@H](CC=C)CC(=O)OC(C)(C)C	94% (active)
CS(=O)(=O)N1CCN(c2ccc(C(=O)NC3C4CC5CC(C4)CC3C5)cc2[N+](=O)[O-])CC1 (stereo not drawn)	0%
CCCc1noc2c1/C(=N\O)CCC2	0%
CCOc1ccc(-n2c(SCC(=O)Nc3ccc(OC)cc3)nc3sc4c(c3c2=O)CCN(C)C4)cc1	0%
CN(CCC#N)c1ncnc2scc(-c3ccccc3)c12	3%
CC(=O)c1ccc(N2CCN(C(=O)c3ccc4nc[nH]c4c3)CC2)cc1	66% (active)
O=S(=O)(c1ccc(OCC(O)CN2CCN(c3ccccc3Cl)CC2)cc1)N1CCOCC1 (stereo not drawn)	0%
c1ccc(Cc2cc[n+](Cc3ccccc3)cc2)cc1	0%
O=C(N/N=C/c1cccc(Br)c1)c1ccc(N2CCCC2=O)cc1	0%
CSc1ccc(/C=C2\NC(=O)NC2=O)cc1	46% (active)
O=C(COC(=O)CSc1ccccc1)Nc1ccc(F)cc1F	3%
O=C(OCc1nnc(-c2ccccc2)o1)c1cc(=O)[nH]c2ccccc12	3%
C=CC1=C(C(=O)O)N2C(=O)[C@@H](NC(=O)/C(=N\OCC(=O)O)c3csc(N)n3)[C@H]2SC1	66% (active)
CSc1nnc(SCc2nc3sc(C(=O)O)c(C)c3c(=O)[nH]2)s1	13%
CCOc1ccc(S(=O)(=O)Nc2cccc(C(=O)NCC3(N4CCCCC4)CCCCC3)c2)cc1	0%
CCCC/S(C)=N/S(=O)(=O)c1ccc(C)cc1 (stereo not drawn)	1%
COc1ccccc1CNC(=O)c1ccc(CS(=O)(=O)c2ccccc2)o1	0%
O=C(COC(=O)c1ccccc1)Nc1cccc(S(=O)(=O)N2CCOCC2)c1	1%
O=C(O)/C(=C/c1cccnc1)NC(=O)c1ccccc1	53% (active)
CS(=O)(=O)c1ccc(-c2nnn(CC(=O)Nc3ccc4c(c3)OCCO4)n2)cc1	0%

Structure (SMILES)	inhibition of aptamer binding
COc1cccc(OC)c1C(=O)Nc1ccc2c(c1)n(C)c(=O)n2C	1%
COc1cc(OC)c(C2=NOC(C(=O)Nc3c(C)n(C)n(-c4ccccc4)c3=O)C2)cc1Cl (stereo not drawn)	1%
S=c1nc2ccccc2c2nc(-c3cccnc3)[nH]n12	0%
Brc1ccc(-c2nnc(-c3ccccc3)o2)o1	5%
CCOC(=O)C1=C(N)N(c2ccc(C)cc2)C2=C(C(=O)CCC2)C1c1cccs1 (stereo not drawn)	45% (active)
COc1cc(C(=O)Nn2c(CC(C)C)nc3ccccc3c2=O)cc(OC)c1OC	0%
CC(=O)Oc1ccccc1C(=O)Nc1ncc([N+](=O)[O-])s1	5%
CCCc1nc2ccccc2c(=O)n1NC(=O)c1c(O)c2ccccc2[nH]c1=O	92% (active)
COC(=O)c1ccc(C)c(NC(=O)C2CC(=O)N(C3CCCC(C)C3C)C2)c1 (stereo not drawn)	63% (active)
N/C(=N\OC(=O)CCC1CCCCC1)c1ccccn1	0%
Cc1ncc(CC(=O)n2cc(C(=O)c3cc(Cl)ccc3O)cn2)s1	6%
COc1cc(NS(=O)(=O)c2ccc3ccccc3c2)c2ncccc2c1	0%
Cc1ccc(C(CNC(=O)Nc2ccccc2)N2CCN(C)CC2)cc1 (stereo not drawn)	0%
Cc1ccc(S(=O)(=O)NCCSC(C)(C)C)cc1	1%
CO/N=C(/CS(=O)(=O)c1ccc(Br)cc1)c1ccc(OC)cc1	2%
CCn1c(CNC(=O)c2ccccc2)nnc1SCC(=O)N1CCN(c2ccccc2)CC1	0%
Cn1c(=O)[nH]c(=O)c2c1nc(N1CCN(C(c3ccccc3)c3ccccc3)CC1)n2CCO	43% (active)
CCCCn1c(N)c(N(CCC(C)C)C(=O)c2ccc([N+](=O)[O-])o2)c(=O)[nH]c1=O	55% (active)
CCOc1ccc(-n2c(SCC(=O)OC)nc3sc4c(c3c2=O)CCN(C)C4)cc1	1%
CCC(C)(C)N=C(NC#N)Nc1cccnc1	0%
CN1C(=O)CC(N2CCN(c3ccccn3)CC2)C1=O (stereo not drawn)	1%
Cc1cccc(OCC(O)CN2CCN(S(=O)(=O)c3ccc(C)cc3C)CC2)c1 (stereo not drawn)	1%
Cc1cccc(N(C(=O)c2sc(C)nc2C)C(C(=O)NCC2CCCO2)c2ccccc2)c1 (stereo not drawn)	1%
CCOC(=O)C1CCN(C(c2cc3cc(C)cc(C)c3[nH]c2=O)c2nnnn2C2CCCCC2)CC1 (stereo not drawn)	0%
Cc1ccc(-c2nc(CS(=O)CC(=O)NC3CCCC3)c(C)o2)cc1 (stereo not drawn)	0%

Structure (SMILES)	inhibition of aptamer binding
CCn1cnc2scc(-c3ccc(C)c(C)c3)c2c1=O	0%
COc1nc(NC2CCCCC2)nc(N2CCCCCC2)n1	1%
O=C(COC(=O)c1ccc(F)cc1F)Nc1ncccn1	60% (active)
CC[C@@H](C)[C@@H]1CN([C@@H](C)CN2CCC[C@H]2CN2C(N)=NC[C@H]2C(C)C)C(=N)N1CCc1ccc(Cl)c(Cl)c1	0%
CCCCc1nc2ccccc2c(=O)n1NC(=O)c1c(O)c2cccc3c2n(c1=O)CC3	0%
Cc1cccc(C(=O)OCC(=O)Nc2sc3c(c2C#N)CCC3)c1	6%
CN(C(=O)CC(NC(=O)c1ccccc1)(c1ccccc1)c1ccccc1)c1ccccc1	1%
O=C(C1CCC1)N1CCN(S(=O)(=O)c2ccc([N+](=O)[O-])cc2)CC1	1%
Cc1cccc(Cn2c(N3CCN(c4ccccc4)CC3)nc3c2c(=O)n(C)c(=O)n3C)c1	0%
O=c1[nH]nc(Cc2ccccn2)c2ccccc12	0%
Cc1nc(S(=O)(=O)c2ccc(Br)cc2)nc2c1CCC2	5%
CCOC(=O)c1cc(-c2nnc(-c3cc(OC)c(OC)c(OC)c3)o2)c(C)nc1C	1%
CCN1C(=O)[C@H]2[C@@H](c3ccc(-c4ccc(F)cc4)cc3)N[C@@](Cc3ccccc3)(C(=O)OC)[C@H]2C1=O	0%
Cc1c(NC(=O)C(C)Oc2cccc(Cl)c2)c(=O)n(-c2ccccc2)n1C (stereo not drawn)	0%
CCOC(=O)C(C)n1cnc2scc(-c3ccc(C)c(C)c3)c2c1=O (stereo not drawn)	64% (active)
O=C(N/N=C/C=C/c1ccco1)c1cccs1	7%
CCCCn1c(SCC(=O)N2CCOCC2)nc2c1c(=O)n(C)c(=O)n2C	0%
COc1cccc(CN(C)CC(=O)Nc2sc3c(c2C#N)CCC3)c1	94% (active)
CC1=CC(C)(C)NC(=S)N1NC(=O)c1ccccc1Cl	1%
COC(=O)c1ccc(C)c(NC(=O)Cn2c(C)csc2=O)c1	0%
COCCn1c(N)c(NCc2ccccc2)c(=O)[nH]c1=O	47% (active)
CCC1(C(=O)c2ccccc2)C(c2cccc([N+](=O)[O-])c2)C1(C(=O)OC)C(=O)OC (stereo not drawn)	0%
Cc1cccc2nc(CNc3ccc(F)cc3)cn12	2%
